Source: PubChem BioAssay (NCATS)
Inconclusive results are not listed. Active and inactive are the calls of the source. The call rests on the fitted dose curve; in most records, active means well fitted inhibition curve with a large enough effect; inconclusive means small, poorly fitted or top-dose-only effect; inactive means flat fitted curve, though single readings scatter.

molecular target: Calcium and integrin-binding protein 1 (Homo sapiens) (UniProt Q99828); assay: Primary qHTS for Identification of Calcium Integrin Binding Protein 1 (CIB1) Competitor (AID 1508620); details: CIB1-GST / FITC-alphaIIb peptide fluorescence polarization; series mostly up to 57.7 µM;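 further: GST tagged CIB1 binding a fluorescein labelled alphaIIb integrin peptide tracer; top concentration of the series differs between compounds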
Source text: Assay Provider: Ulhas P. Naik, PhD Sidney Kimmel Medical College Thomas Jefferson University, Philadelphia, PA Primary function of platelets is to maintain hemostasis. At the site of vascular injury, platelets adhere to adhesive proteins such as collagen and von Willebrand factor. Adherent platelets are activated and generate soluble platelet agonists such as thrombin, ADP and thromboxane A2. Following exposure of circulating platelets to these agonists, results in platelet shape change, granule secretion and activation of platelet integrin alphaIIb-beta3. Ligand binding to activated integrin alphaIIb-beta3 triggers outside-in signaling, leading to platelet aggregation, stabilization of platelet plug, and clot retraction. Upon atherosclerotic plaque rupture also causes platelet plug formation, which underlies a number of cardiovascular diseases such as myocardial infraction and stroke. A number of anti-platelet drugs such as aspirin, clopidogrel, prasugrel, vorapaxar, and eptifibatide are currently available to prevent the thrombotic complications. However, these anti-platelet agents have several limitations including inherent variability in individual responses, developing resistance, and serious bleeding side effects. For these reasons they are not suitable for long-term protection. Based on the experiences with current anti-platelet drugs, it appears that the most useful therapeutic approach is to intersect the secondary responses such as integrin outside-in signaling or recruitment of platelets by TxA2 and secreted ADP. Compounds, which can largely preserve the primary hemostatic function of platelets but inhibit secondary response will be most desired therapeutic agents for treatment of cardiovascular disease. CIB1 is a calcium integrin binding protein, which specifically interact with the alphaIIb subunit of integrin alphaIIb-beta3. Binding of CIB1 to alphaIIb regulates the outside-in signaling in platelets, which is needed for thrombus stabilization and thrombus growth. […] Therefore, we propose that discovery of a small molecule that can prevent the association of CIB1 and alphaIIb-beta3 will be a potential anti-platelet agent that can block the thrombus formation without undue effect on hemostasis. Reference: [1] Naik MU, Nigam A, Manrai P, et al. CIB1 deficiency results in impaired thrombosis: the potential role of CIB1 in outside-in signaling through integrin alpha IIb beta 3. J Thromb Haemost.
PROTOCOL TABLES SEQUENCE No. (1, 2, 3, etc.); […] (e.g., Cells, Incubation, Reagent, etc.); VALUE and DESCRIPTION. 1; Reagent; 3 uL; Protein or buffer (4/3x) 2; Compound; 46 nL; Control inhibitor / compound library 3; Time; 15 min; Room temperature incubation 4; Reagent; 1 uL; Fluorescent labeled peptide (4x) 5; Time; 1000 rpm; Centrifuge 6; Time; 15 min; Room temperature incubation 7; Detection; Ex 480/ Em 540; ViewLux Fluorescence Read NOTES (numbers refer to sequence above) 1; Protein Mixture: C1B1-GST (final concentrations of 1 uM). […] 3; Room temperature incubation. 4; Fluorescent Labeled Peptide: FITC-aIIb (final concentration of 100 nM). Sequence of alphaIIb peptide: Acetyl-[…]-FITC (purity is 95.83%). 5; Centrifuge 1000 rpm (164 g) for 15 seconds. 6; Room temperature incubation. 7; ViewLux Fluorescent Polization Read: excitation = 480(20) / emission = 540(25) S and P; FITC Dichroic mirror.

Sequence of Calcium and integrin-binding protein 1 (Homo sapiens) (Q99828 whole entry, looked up): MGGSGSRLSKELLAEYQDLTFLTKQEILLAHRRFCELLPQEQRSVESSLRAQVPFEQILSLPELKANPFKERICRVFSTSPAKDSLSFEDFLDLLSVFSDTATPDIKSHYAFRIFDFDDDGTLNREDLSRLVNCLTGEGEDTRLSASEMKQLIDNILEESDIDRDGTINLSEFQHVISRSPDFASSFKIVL

Question: For `O=C(Nc1cn[nH]c1-c1nc2ccc(CN3CCOCC3)cc2[nH]1)NC1CC1`, which outcome is on record?
Answer: Its outcome is “inactive”.

Question: For `Cc1cc(Nc2nc(N[C@@H](C)c3ccc(F)cc3)c(C#N)cc2F)n[nH]1`, which outcome is on record?
Answer: The outcome was “inactive”.

Question: For `Cc1cccc(C=NNc2cc(N3CCOCC3)nc(OCCc3ccccn3)n2)c1`, which outcome is on record?
Answer: Its outcome is “inactive”.

Question: How did the outcome turn out when `COc1ccc2c(c1)CC[C@@H](CN(C)CC(=O)O)[C@H]2c1ccccc1` was run?
Answer: Its outcome is “inactive”.

Question: With `CN1CCN(Cc2ccc(NC(=O)Nc3ccc(Oc4cc(NC(=O)C5CC5)ncn4)cc3)cc2C(F)(F)F)CC1` as the compound, how does the outcome read?
Answer: Its outcome is “inactive”.

Question: `O=C(NCCS(=O)(=O)c1ccc(C(F)(F)F)cn1)c1ccc(Cl)cc1` was tested. Which outcome did it give?
Answer: Its outcome is “inactive”.

Question: With `O=C(Cc1ccc(-c2ccc(OCCN3CCOCC3)cc2)cn1)NCc1ccccc1` as the compound, how does the outcome read?
Answer: Its outcome is “inactive”.

Question: With `CC1(C)CCC(c2ccc(Cl)cc2)=C(CN2CCN(c3ccc(C(=O)NS(=O)(=O)c4ccc(N[C@H](CCN5CCOCC5)CSc5ccccc5)c(S(=O)(=O)C(F)(F)F)c4)cc3)CC2)C1` as the compound, how does the outcome read?
Answer: The outcome was “inactive”.

Question: `Cc1coc2c1C(=O)C(=O)c1c-2ccc2c1CCCC2(C)C` was tested. Which outcome did it give?
Answer: Its outcome is “inactive”.

Question: `COc1cc(-c2nn(C3CCC(N4CCN(C(C)=O)CC4)CC3)c3ncnc(N)c23)ccc1NC(=O)c1cc2ccccc2n1C` (stereo not given) was tested. Which outcome did it give?
Answer: The outcome was “inactive”.

Question: How did the outcome turn out when `C[C@@H](Oc1cc(-n2cnc3ccc(CN4CCN(C)CC4)cc32)sc1C(N)=O)c1ccccc1C(F)(F)F` was run?
Answer: Its outcome is “inactive”.

Question: With `COc1cc(C(C)C)c2c(c1)S(=O)(=O)N(COc1cc(=O)n3cccc(OCCN4CCCCC4)c3n1)C2=O` as the compound, how does the outcome read?
Answer: Its outcome is “inactive”.

Question: How did the outcome turn out when `C=CC(=O)Nc1cccc(Oc2nc(Nc3ccc(N4CCN(C)CC4)cc3OC)ncc2Cl)c1` was run?
Answer: Its outcome is “inactive”.

Question: `Cc1cc(Nc2cc(NC(=O)c3c(Cl)cccc3Cl)ccn2)nc(N)n1` was tested. Which outcome did it give?
Answer: Its outcome is “inactive”.

Question: `COc1cc2nccc(Oc3ccc(NC(=O)C4(C(=O)Nc5ccc(F)cc5)CC4)cc3)c2cc1OC` was tested. Which outcome did it give?
Answer: The outcome was “inactive”.

Question: For `CN(c1ncccc1CNc1nc(Nc2ccc3c(c2)CC(=O)N3)ncc1C(F)(F)F)S(C)(=O)=O`, which outcome is on record?
Answer: Its outcome is “inactive”.

Question: Which outcome does the source give for `COc1cccc(Nc2c(C(N)=O)cnc3c(C)cc(S(=O)(=O)c4cccc(C(=O)N(C)C)c4)cc23)c1` here?
Answer: The outcome was “inactive”.

Question: With `C=CC(=O)Nc1cc2c(Nc3ccc(F)c(Cl)c3)ncnc2cc1OCCCN1CCOCC1` as the compound, how does the outcome read?
Answer: The outcome was “inactive”.

Question: Which outcome does the source give for `Clc1cccc(-c2nnnn2Cc2cccnc2)c1Cl` here?
Answer: Its outcome is “inactive”.

Question: Which outcome does the source give for `CCn1nnc2c(N3CCOCC3)nc(-c3ccc(NC(=O)Nc4ccc(C(=O)N5CCN(C)CC5)cc4)cc3)nc21` here?
Answer: Its outcome is “inactive”.

Question: How did the outcome turn out when `CC(C)(O)c1cc2nc(-c3cnc(N)nc3)nc(N3CCOCC3)c2s1` was run?
Answer: Its outcome is “inactive”.

Question: How did the outcome turn out when `Cc1cn(-c2cc(NC(=O)c3ccc(C)c(Nc4nccc(-c5cccnc5)n4)c3)cc(C(F)(F)F)c2)cn1` was run?
Answer: Its outcome is “inactive”.

Question: With `CC[C@@]1(O)C(=O)OCc2c1cc1n(c2=O)Cc2cc3cc(O)ccc3nc2-1` as the compound, how does the outcome read?
Answer: The outcome was “inactive”.

Question: For `O=C(O)c1ccc2c(c1)nc(Nc1cccc(Cl)c1)c1ccncc12`, which outcome is on record?
Answer: The outcome was “inactive”.

Question: `Cc1cn2cc(C(=O)N(C)CCO)cc(N[C@@H]3CCOc4cccc(C)c43)c2n1` was tested. Which outcome did it give?
Answer: The outcome was “inactive”.

Question: `N#CCNC(=O)c1ccc(-c2ccnc(Nc3ccc(N4CCOCC4)cc3)n2)cc1` was tested. Which outcome did it give?
Answer: Its outcome is “inactive”.

Question: How did the outcome turn out when `C[C@]1(CO)CN(c2cc(C(=O)Nc3ccc4c(c3)-c3c(c(C(N)=O)nn3-c3ccc(F)cc3)CC4)c(Cl)cn2)C[C@@]1(C)CO` was run?
Answer: Its outcome is “inactive”.

Question: For `CCc1cc2c(cc1N1CCC(N3CCOCC3)CC1)C(C)(C)c1[nH]c3cc(C#N)ccc3c1C2=O`, which outcome is on record?
Answer: The outcome was “inactive”.

Question: For `CN1CCC(CNc2ccc3ncc(-c4cccc(OC(F)(F)F)c4)n3n2)CC1`, which outcome is on record?
Answer: Its outcome is “inactive”.

Question: Which outcome does the source give for `CC(C)(C)NC(=O)[C@H]1CN(Cc2cccnc2)CCN1C[C@@H](O)C[C@@H](Cc1ccccc1)C(=O)N[C@H]1c2ccccc2C[C@H]1O` here?
Answer: The outcome was “inactive”.

Question: With `Cc1c(NC(=O)OC[C@@H]2COCCN2)cn2ncnc(Nc3ccc4c(cnn4Cc4cccc(F)c4)c3)c12` as the compound, how does the outcome read?
Answer: The outcome was “inactive”.

Question: With `Cc1ccc(S(=O)(=O)Nc2cc(Cl)ccc2C(=O)Nc2nc(-c3ccccc3)cs2)cc1` as the compound, how does the outcome read?
Answer: The outcome was “inactive”.

Question: Which outcome does the source give for `CC=CC1=C(C(=O)O)N2C(=O)[C@H](NC(=O)[C@H](N)c3ccc(O)cc3)[C@@H]2SC1` here?
Answer: The outcome was “inactive”.

Question: With `CC(=O)OCCN1C(=O)c2c(C)nc3ccc(S(=O)(=O)N4CCOCC4)cc3c2C1=O` as the compound, how does the outcome read?
Answer: Its outcome is “inactive”.

Question: How did the outcome turn out when `CCCCN1CCC(CNC(=O)c2c3n(c4ccccc24)CCCO3)CC1` was run?
Answer: Its outcome is “inactive”.

Question: `COc1cc(Nc2ncc(F)c(Nc3ccc4c(n3)N(COP(=O)(O)O)C(=O)C(C)(C)O4)n2)cc(OC)c1OC` was tested. Which outcome did it give?
Answer: The outcome was “inactive”.

Question: For `CCN1CCN(CC(=O)Nc2ccc(-c3cccc4c(=O)cc(N5CCOCC5)oc34)c3sc4ccccc4c23)CC1`, which outcome is on record?
Answer: The outcome was “inactive”.

Question: With `CC(C)c1cc(-c2n[nH]c(=O)n2-c2ccc3c(ccn3C)c2)c(O)cc1O` as the compound, how does the outcome read?
Answer: Its outcome is “inactive”.

Question: How did the outcome turn out when `CC[C@@H]1C(=O)N(C)c2cnc(Nc3ccc(C(=O)NC4CCC(N5CCN(CC6CC6)CC5)CC4)cc3OC)nc2N1C(C)C` (stereo not given in full) was run?
Answer: Its outcome is “inactive”.

Question: How did the outcome turn out when `CCOc1cc2ncc(C#N)c(Nc3ccc(F)c(Cl)c3)c2cc1NC(=O)C=CCN(C)C` was run?
Answer: The outcome was “inactive”.
